We go through 8 compounds from PubChem BioAssay (Tox21).

A short description of assay [1]: qHTS assay to identify small molecule antagonists of the peroxisome proliferator-activated receptor delta (PPARd) signaling pathway - cell viability counter screen (AID 743213). Further: nearly all actives have a fitted effect of over 50% in size. Further: potency means the concentration at half of the fitted maximal effect. An outline of the steps: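 Agonist-stimulated (L165041, 300 nM final) HEK293H PPARd UAS-bla cells are exposed to compounds for 17 h at 37 C, and ATP-based luminescence (CellTiter-Glo) from the same wells reports cytotoxicity.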

Assay [2] is described as follows: qHTS assay to identify small molecule agonists of the farnesoid-X-receptor (FXR) signaling pathway - cell viability counter screen (AID 743218). Further: nearly all actives have a fitted effect of over 45% in size. Further: potency means the concentration at half of the fitted maximal effect. In short, it runs like this:
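Parallel cytotoxicity test: compound-treated (16 h, 37 C) HEK 293T FXR-bla reporter cells were lysed with CellTiter-Glo and luminescence recorded.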

Assay [3] is described as follows: qHTS assay to identify small molecule antagonists of the farnesoid-X-receptor (FXR) signaling pathway - cell viability counter screen (AID 743221; active means well fitted cell-killing curve with a large enough effect in the repeat runs, not every such curve was filed as active; further: nearly all actives have a fitted effect of over 50% in size; further: potency means the concentration at half of the fitted maximal effect). An outline of the steps: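 GeneBLAzer FXR-UAS-bla HEK 293T cells, compound plus chenodeoxycholic acid (50 uM final), 16 h at 37 C. CellTiter-Glo added to the same wells after the beta-lactamase read; luminescence read after 30 min at room temperature as viability.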

Assay [4] in a line: qHTS assay to identify small molecule agonists of the vitamin D receptor (VDR) signaling pathway - cell viability counter screen (AID 743224). Further: nearly all actives have a fitted effect of over 50% in size. Further: potency means the concentration at half of the fitted maximal effect. In short, it runs like this: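 Plated VDR-bla cells (4 h, 37C) received compound, incubated 16 h, then LiveBLAzer substrate 2 h RT; CellTiter-Glo added afterwards, luminescence read at 30 min.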
Assay [5] in a line: qHTS assay to identify small molecule antagonists of the vitamin D receptor (VDR) signaling pathway - cell viability counter screen (AID 743225). Further: nearly all actives have a fitted effect of over 50% in size. Further: potency means the concentration at half of the fitted maximal effect. An outline of the steps:
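VDR-UAS-bla HEK 293T cells were plated and incubated 4 h at 37C, then dosed with compound plus 3 nM (final) 1-alpha,25-dihydroxyvitamin D3 for 16 h. After the 2 h beta-lactamase read, viability in the same wells was read as CellTiter-Glo luminescence after 30 min at room temperature.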

Assay [6] can be described thus: qHTS assay to identify small molecule agonists of the NFkB signaling pathway - cell viability counter screen (AID 1159515; calls by dose curve; further: nearly all actives have a fitted effect of over 55% in size; further: potency means the concentration at half of the fitted maximal effect). An outline of the steps: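 Using the same wells as the NFkB reporter read, ME-180 NFkB-bla cells given compounds for 5 hr were assessed for viability via CellTiter-Glo, with luminescence taken after a 30 min room-temperature incubation.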
Assay [7] is described as follows: qHTS assay to identify small molecule agonists of the endoplasmic reticulum stress response signaling pathway (AID 1159516; active means well fitted activation curve with a large enough effect in the signal ratio in the repeat runs, not every such curve was filed as active; the % refers to the signal ratio). An outline of the steps: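 An ESRE-bla HeLa cell assay: compounds were pin-transferred from DMSO onto overnight-plated cells and left 5 hr at 37 C. Substrate was then loaded for 2 hr at room temperature before reading fluorescence at 460 nm and 530 nm.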

Assay [8] can be described thus: qHTS assay to identify small molecule agonists of the endoplasmic reticulum stress response signaling pathway - cell viability counter screen (AID 1159517; calls by dose curve; further: nearly all actives have a fitted effect of over 50% in size; further: potency means the concentration at half of the fitted maximal effect). An outline of the steps: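 Luminescence readout: CellTiter-Glo, 30 min RT, same wells as the ESRE-bla reporter read. HeLa ESRE-bla, 1,500 cells/well, o/n 37 C; cpd 5 hr 37 C/5% CO2.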
A short description of assay [9]: qHTS assay to identify small molecule antagonists of the retinoid-related orphan receptor gamma (ROR-gamma) signaling pathway - cell viability counter screen (AID 1159520). Further: nearly all actives have a fitted effect of over 50% in size. Further: potency means the concentration at half of the fitted maximal effect. In short, it runs like this: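 Tet-on ROR gamma CHO cells (1,000/well) were plated 4 hr, given compounds in DMSO for 2 hr at 37 C, then induced with 1 uM final doxycycline for 16 hr. Viability was read as ATP by CellTiter-Glo luminescence after 30 min.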

A short description of assay [10]: qHTS assay to identify small molecule agonists of the AP-1 signaling pathway (AID 1159526; calls by dose curve).
In assay [11] the target is Retinoic acid receptor RXR-alpha (Homo sapiens) (UniProt P19793). In words: qHTS assay to identify small molecule agonists of the RXR signaling pathway (AID 1159527; calls by dose curve; further: nearly all actives have a fitted effect of over 35% in size; further: potency means the concentration at half of the fitted maximal effect). In short, it runs like this: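 GeneBLAzer RXR-alpha-UAS-bla HEK 293T cells in 2% charcoal-stripped FBS medium were exposed to compounds for 16 hr at 37 C in agonist mode. Beta-lactamase reporter read as 460/530 nm FRET ratio after 2 hr substrate loading.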
Chain of Retinoic acid receptor RXR-alpha (Homo sapiens) (P19793 whole entry, looked up): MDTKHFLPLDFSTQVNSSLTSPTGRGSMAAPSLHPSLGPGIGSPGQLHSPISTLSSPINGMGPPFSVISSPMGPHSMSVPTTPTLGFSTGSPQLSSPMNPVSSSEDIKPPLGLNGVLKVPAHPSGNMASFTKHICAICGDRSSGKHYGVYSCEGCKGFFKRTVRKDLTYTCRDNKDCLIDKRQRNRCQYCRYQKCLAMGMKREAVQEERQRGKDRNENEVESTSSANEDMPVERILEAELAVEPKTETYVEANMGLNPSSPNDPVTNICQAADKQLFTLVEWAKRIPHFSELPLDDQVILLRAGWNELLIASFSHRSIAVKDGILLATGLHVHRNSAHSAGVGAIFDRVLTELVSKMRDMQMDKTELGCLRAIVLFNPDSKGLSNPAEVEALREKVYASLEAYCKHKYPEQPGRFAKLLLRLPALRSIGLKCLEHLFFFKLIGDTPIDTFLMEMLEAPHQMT

The nature of assay [12]: qHTS assay to identify small molecule agonists of the RXR signaling pathway - cell viability counter screen (AID 1159529). Further: nearly all actives have a fitted effect of over 50% in size. Further: potency means the concentration at half of the fitted maximal effect. An outline of the steps:
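RXR-alpha-UAS-bla HEK 293T cells in medium with 2% charcoal-stripped FBS were pre-incubated 5 hr, then compound-treated 16 hr at 37 C. Viability was read by CellTiter-Glo luminescence in the same wells as the beta-lactamase assay, with tetraoctyl ammonium bromide as positive control.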

The nature of assay [13]: qHTS assay to identify small molecule antagonists of the retinoid acid receptor (RAR) signaling pathway - cell viability counter screen (AID 1159551). Further: nearly all actives have a fitted effect of over 35% in size. Further: potency means the concentration at half of the fitted maximal effect. An outline of the steps: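 Retinol-stimulated (1 uM final) C3RL4 cells, compound 6 h, 37 C; readout CellTiter-Glo luminescence (ATP) after 30 min RT incubation.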
In assay [14] the target is Nuclear receptor ROR-gamma (Homo sapiens) (UniProt P51449). In words: qHTS assay to identify small molecule antagonists of the retinoid-related orphan receptor gamma (ROR-gamma) signaling pathway (AID 1159521; further: nearly all actives have a fitted effect of over 50% in size; further: potency means the concentration at half of the fitted maximal effect). An outline of the steps: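 Tet-on ROR-gamma CHO cells with ROR response element-luciferase reporter; compounds added 2 hr before 1 uM doxycycline induction, then 16 hr at 37 C. Antagonism scored as decreased ONE-Glo luminescence.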

A short description of assay [15]: qHTS assay to identify small molecule agonists of the AP-1 signaling pathway - cell viability counter screen (AID 1159525; calls by dose curve; further: nearly all actives have a fitted effect of over 55% in size). In short, it runs like this: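 ME-180 AP-1-bla, 2500 cells/well, Opti-MEM + 0.5% dialyzed FBS; overnight 37 °C; cpd 15-pt titration, 5 h 37 °C; CellTiter-Glo 30 min RT; luminescence read; normalised to TOAB and DMSO controls.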
Assay [16] addresses Peroxisome proliferator-activated receptor delta (Homo sapiens) (UniProt Q03181). Description: qHTS assay to identify small molecule antagonists of the peroxisome proliferator-activated receptor delta (PPARd) signaling pathway (AID 743215; active means well fitted inhibition curve with a large enough effect in the signal ratio in the repeat runs, not every such curve was filed as active; the % refers to the signal ratio; further: series mostly up to about 62 µM). In short, it runs like this:
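HEK293H UAS-bla, PPARd; agonist L165041 300 nM final with cpd in DMSO; 37 C 17 h; FRET substrate, RT 2 h; fluorescence intensity.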

Assay [17] concerns the target Vitamin D3 receptor (Homo sapiens) (UniProt P11473). Description: qHTS assay to identify small molecule antagonists of the vitamin D receptor (VDR) signaling pathway (AID 743223; active means well fitted inhibition curve with a large enough effect in the signal ratio in the repeat runs, not every such curve was filed as active; the % refers to the signal ratio; further: potency means the concentration at half of the fitted maximal effect). In short, it runs like this:
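VDR-bla cells were treated with compound plus 3 nM final 1alpha,25-dihydroxyvitamin D3 for 16 h at 37C. Beta-lactamase reporter read by B/G FRET substrate fluorescence after 2 h at room temperature. qHTS format.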

Assay [18] concerns the target Bile acid receptor (Homo sapiens) (UniProt Q96RI1). Description: qHTS assay to identify small molecule antagonists of the farnesoid-X-receptor (FXR) signaling pathway (AID 743217; active means well fitted inhibition curve with a large enough effect in the signal ratio in the repeat runs, not every such curve was filed as active; the % refers to the signal ratio; further: potency means the concentration at half of the fitted maximal effect). In short, it runs like this: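 GeneBLAzer FXR-UAS-bla HEK 293T, CDCA-stimulated (50 uM final). Compound treatment 16 h, 37 °C. Detection: beta-lactamase cleavage of B/G FRET substrate, fluorescence.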

A short description of assay [19]: qHTS assay to identify small molecule antagonists of the retinoic acid receptor (RAR) signaling pathway (AID 1159552; further: nearly all actives have a fitted effect of over 50% in size; further: potency means the concentration at half of the fitted maximal effect). An outline of the steps:
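Retinol signaling pathway inhibitors screened in C3RL4 RARE-luciferase reporter cells seeded overnight at 37 C, then compounds added with 1 uM (final) retinol as pathway substrate. After 6 hr at 37 C, luciferase luminescence read after 30 min at room temperature.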

Values joined by “and” are separate entries in the source; they are usually repeats but may differ in a detail not shown here. Identical values can stand only once. Records with an inconclusive call do not appear. The source holds several records for some structures; these can differ, active in one and inactive in another. Active and inactive are the calls of the source. Unless noted, the call rests on the fitted dose curve; in most records, active means well fitted curve in the direction sought with a large enough effect in the repeat runs; inconclusive means weak or mixed curves; inactive means no such curve, though single readings can be large; an effect the other way counts as inactive or inconclusive.

Chain of Vitamin D3 receptor (Homo sapiens) (P11473 whole entry, looked up): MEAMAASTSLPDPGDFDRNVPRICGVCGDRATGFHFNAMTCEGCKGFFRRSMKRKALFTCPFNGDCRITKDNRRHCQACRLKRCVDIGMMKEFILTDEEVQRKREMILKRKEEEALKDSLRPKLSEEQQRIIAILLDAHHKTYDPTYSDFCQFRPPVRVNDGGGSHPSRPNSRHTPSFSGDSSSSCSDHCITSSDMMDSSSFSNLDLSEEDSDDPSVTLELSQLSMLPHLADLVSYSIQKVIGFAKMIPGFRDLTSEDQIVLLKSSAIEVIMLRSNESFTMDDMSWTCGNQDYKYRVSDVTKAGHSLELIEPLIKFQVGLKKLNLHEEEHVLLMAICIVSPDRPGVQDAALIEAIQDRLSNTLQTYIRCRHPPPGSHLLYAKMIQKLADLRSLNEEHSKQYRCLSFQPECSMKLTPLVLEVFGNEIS
Chain of Peroxisome proliferator-activated receptor delta (Homo sapiens) (Q03181 whole entry, looked up): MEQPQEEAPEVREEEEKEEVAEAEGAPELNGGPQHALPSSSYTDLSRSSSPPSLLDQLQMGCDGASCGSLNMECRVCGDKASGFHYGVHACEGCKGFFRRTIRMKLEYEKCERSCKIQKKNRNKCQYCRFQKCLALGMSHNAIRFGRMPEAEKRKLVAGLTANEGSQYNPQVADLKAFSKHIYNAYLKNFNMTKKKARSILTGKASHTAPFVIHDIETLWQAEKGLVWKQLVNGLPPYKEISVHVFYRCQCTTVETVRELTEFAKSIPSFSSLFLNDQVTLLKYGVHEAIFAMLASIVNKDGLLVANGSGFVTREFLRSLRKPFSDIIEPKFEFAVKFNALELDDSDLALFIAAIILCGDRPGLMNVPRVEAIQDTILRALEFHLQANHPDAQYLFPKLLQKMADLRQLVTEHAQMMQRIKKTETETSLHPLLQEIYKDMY
Chain of Bile acid receptor (Homo sapiens) (Q96RI1 whole entry, looked up): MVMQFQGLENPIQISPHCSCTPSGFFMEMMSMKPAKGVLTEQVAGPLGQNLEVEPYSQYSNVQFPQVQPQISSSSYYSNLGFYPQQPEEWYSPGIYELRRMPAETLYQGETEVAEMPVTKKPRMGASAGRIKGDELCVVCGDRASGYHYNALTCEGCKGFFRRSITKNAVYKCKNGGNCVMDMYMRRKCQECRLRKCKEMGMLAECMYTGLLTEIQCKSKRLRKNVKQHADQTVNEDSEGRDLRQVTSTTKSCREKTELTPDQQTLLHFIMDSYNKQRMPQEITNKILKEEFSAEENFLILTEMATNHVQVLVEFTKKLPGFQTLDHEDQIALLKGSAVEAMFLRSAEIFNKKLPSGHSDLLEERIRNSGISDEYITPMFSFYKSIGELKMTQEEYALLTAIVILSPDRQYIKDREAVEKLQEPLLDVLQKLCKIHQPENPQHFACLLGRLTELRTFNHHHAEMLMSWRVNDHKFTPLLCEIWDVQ

Regarding `CCCCCCCCCCCCOS(=O)(=O)O`, the Potency was 38.9 µM (active) and inactive in assay [1]; 49 µM (active) and 24.5 µM (active) and inactive in assay [2]; 34.7 µM (active) and inactive in assay [5]; 34.7 µM (active) and 21.9 µM (active) and inactive in assay [12]. Moreover, the Potency result in [3], in assay [4], in assay [6], in assay [8], in assay [9] and in assay [10] was “inactive” throughout. Besides, the Potency result in assay [11] and in assay [13] was “inactive” throughout. The outcome in assay [7] was inactive.

For the compound `CCC[N+]1(C)CCCCC1`, the Potency result in assay [1], in [3], in [4], in assay [5], in assay [6] and in assay [8] was “inactive” each time. In addition, the Potency result in [9], in assay [14], in assay [10], in assay [11], in [12] and in assay [13] was “inactive” in each case. In addition, the result in assay [7] was inactive.

On to `CCCCn1cc[n+](C)c1C`, for which the Potency entry in [1], in assay [3], in [4], in [5], in assay [6] and in assay [8] was “inactive” in each case. In addition, the Potency entry in [9], in assay [15], in assay [10], in [11], in [12] and in assay [13] was “inactive” in each case. Further, the result in assay [7] was inactive.

Turning to `O=C(O)COc1ccc(Cl)cc1Cl`, the Potency result in assay [1], in assay [3], in assay [17], in assay [4], in [5] and in assay [6] was “inactive” in each case. In addition, the Potency entry in assay [8], in assay [9], in [10], in assay [11], in assay [12] and in assay [13] was “inactive” throughout. Also, the compound was called inactive in assay [16] and in assay [7].

With `CC[n+]1ccccc1`, the Potency result in assay [1], in assay [3], in assay [4], in [5], in assay [6] and in assay [8] was “inactive” each time. Also, the Potency result in [9], in assay [10], in [11] and in [12] was “inactive” throughout. For the same compound, the compound was called inactive in assay [7]. Also, the Potency result was “inactive and 1.71 µM (active)” in assay [14]; “inactive and 54 µM (active)” in assay [13].

For the compound `CC(=O)[O][Hg][c]1ccccc1`, the Potency in [1] was 1.53 µM (active) and 1.1 µM (active) and 1.68 µM (active); in assay [18] it was 776 nM (active); in [2] it was 968 nM (active) and 871 nM (active) and 2.11 µM (active); in assay [3] it was 1.09 µM (active) and 1.1 µM (active) and 2.98 µM (active); in [17] it was 863 nM (active) and 2.13 µM (active); in assay [4] it was 686 nM (active) and 871 nM (active) and 422 nM (active). Moreover, the Potency in [5] is 1.37 µM (active) and 2.19 µM (active) and 2.39 µM (active); in assay [6], 485 nM (active) and 549 nM (active) and 1.34 µM (active); in assay [8] it was 485 nM (active) and 692 nM (active) and 2.13 µM (active); in assay [9], 304 nM (active) and 969 nM (active) and 422 nM (active); in assay [14], 429 nM (active) and 545 nM (active) and 750 nM (active); in assay [12] it was 1.72 µM (active) and 1.95 µM (active) and 2.39 µM (active). Moreover, the Potency in assay [13] is 5.4 µM (active) and 13.7 µM (active) and 16.8 µM (active); in assay [19] it was 1.92 µM (active) and 1.54 µM (active) and 2.11 µM (active).

In the case of `CCCCCCCCCCCC(=O)O`, the Potency entry in [1], in assay [2], in assay [3], in assay [4], in [5] and in [6] was “inactive” throughout. The Potency entry in [8], in [9], in [10], in assay [12], in [13] and in assay [19] was “inactive” in each case. The compound was called inactive in [7]. Moreover, the Potency in [11] was 55.1 µM (active) and 63 µM (active).

For the compound `CCCCCCn1cc[n+](C)c1`, the Potency entry in assay [1], in [3], in [4], in assay [5], in [6] and in assay [8] was “inactive” throughout. Besides, the Potency result in assay [9], in [14], in assay [10], in assay [11], in assay [12] and in assay [13] was “inactive” each time. Also, in assay [7], the compound was classed as inactive.
